Results from PubChem BioAssay AID651644 (National Center for Advancing Translational Sciences (NCATS), 2012).
Screen size: about 360,000 compounds; about 750 (0.21%) were called active. Entries that show only a call come without a potency. Another 2% or so got no clear call; they are omitted. The sample holds actives, similar compounds and a random draw of the others, so the mix is not that of the screen. A number with no mark means an inactive call. The call rests on the fitted dose curve; in most records, active means well fitted falling curve with a large enough effect; inconclusive means small, poorly fitted or top-dose-only effect; inactive means no such curve, though single readings can be large or run the other way.

assay: qHTS Assay for Inhibitors of the HIV-1 protein Vpr; further: nearly all actives have a fitted effect of over 50% in size; details: S. pombe RE007 Vpr strain, BacTiter-Glo ATP luminescence, 24 h; series mostly up to 92.2 µM
Source text: Human immunodeficiency virus type 1 (HIV-1), the causative agent of AIDS, contains a protein called viral protein R (Vpr) that plays an important role in the viral life cycle and the pathogenesis of HIV-1.
These Vpr specific activities include cytoplasmic-nuclear shuttling, induction of cell cycle G2 arrest and cell killing. The cytoplasmic-nuclear shuttling is believed to participate in nuclear transport of the proviral integration complex (PIC). The cell cycle G2 arrest induced by Vpr is thought to suppress human immune functions by preventing T cell clonal expansion and to provide an optimized cellular environment for maximal levels of viral replication. In addition, Vpr induces apoptosis, which may contribute to the depletion of CD4 T cells in HIV-infected patients. Since the Vpr-specific activities have been linked to such clinical manifestation of AIDS as activation of viral replication, suppression of host immune responses and depletion of CD4+ T-lymphocytes, identification of new molecular probes that can inhibit the Vpr activities could potentially provide a new approach to reduce Vpr-mediated detrimental effects in HIV-infected patients, and thus prolong patient's lives. Currently, there are no anti-Vpr drugs.
A fission yeast (Schizosaccharomyces pombe) model system for the Vpr studies has been developed which measures HIV-1 Vpr-induced cell death. This assay will be used for to screen the NIH Molecular Libraries Small Molecule Repository (MLSMR) identify small molecule HIV-1 Vpr inhibitors.
NIH Chemical Genomics Center [NCGC]
NIH Molecular Libraries Probe Centers Network [MLPCN]
Assay Submitter (PI): Richard Zhao, University of Maryland
The fission yeast RE007 strain was used, which carries a single integrated copy of HIV-1 vpr gene in the yeast chromosome. The starting culture was frozen stock 100ul of yeast RE007 in 150ml of *PMG+AL medium, Incubation in 30 degree plus 99% humidity for 18 hours. Next day dispensed 2.5ul of PMG+AL medium in each well to 1536 well white solid plate, then 23nL compound were delivered to each well using a pin tool. Check OD for overnight culture and add cell density at 0.01 for each well, incubation in 30 degree plus 99% humidity for 24 hours. After add 5 ul of *BacTiter/Glo detect reagent to each well at room temperature for 5 minutes then to red out results with Viewlux CCD camera.
Potency means the concentration at half of the fitted maximal effect.

Row | Structure (SMILES) | Potency | activity change, negative = less growth
1 | O=C(NNC1CC(=O)N(c2cccc(Cl)c2)C1=O)c1cccnc1 (centres undefined) | inactive | 
2 | CCC(Oc1ccccc1C)C(=O)Nc1ccc(S(=O)(=O)Nc2cc(C)on2)cc1 (centres undefined) | inactive | 
3 | O=S(=O)(NCCS(=O)(=O)N1CCN(c2ccccc2)CC1)c1ccc(F)cc1 | inactive | 
4 | Cc1cccc(C)c1NC(=O)Nc1ccccc1-n1ccnc1 | inactive | 
5 | COC(=O)c1ccc(CNC(=O)c2ccc3oc(C(C)C)nc3c2)cc1 | inactive | 
6 | CCC(c1nnc(SCC(=O)NNC(=O)c2ccccc2)n1Cc1ccccc1)N(C)C (centres undefined) | inactive | 
7 | O=C(OCC(=O)N1CCN(c2ccccc2)CC1)c1ccc([N+](=O)[O-])s1 | 39.8 µM (active) | 
8 | CCOc1ccc(NC(=O)c2ccc(NC(=O)C3CCCO3)cc2)cc1 (centres undefined) | inactive | 
9 | O=C(CC1C(=O)NCCN1Cc1ccc(-c2ccccc2)cc1)NCc1ccncc1 (centres undefined) | inactive | 
10 | CCC(C)c1ccccc1N1CC(C(=O)N2CCN(S(=O)(=O)c3ccc(F)cc3)CC2)CC1=O (centres undefined) | inactive | 
11 | COc1ccc(C(=O)CN2C(=O)NC3(CCc4ccccc43)C2=O)c(OC)c1 (centres undefined) | inactive | 
12 | CCOc1ccc(NCCC(=O)c2ccc3c(c2)OCO3)cc1 | 31.6 µM (active) | 
13 | CCn1ncc(C2=NOC(C(=O)N3CCN(c4ccccc4)CC3)C2)c1C (centres undefined) | inactive | 
14 | Cc1ccc(S(=O)(=O)NCCCn2ccnc2)cc1C(=O)NC(C)C | inactive | 
15 | CCOc1ccc(CCNC(=O)COC(=O)c2ccc(F)c(S(=O)(=O)N3CCOCC3)c2)cc1OCC | inactive | 
16 | CN(O)C(=S)c1ccccc1 | 12.6 µM (active) | 
17 | O=C1COc2ccc(C(=O)COC(=O)CCOc3ccccc3)cc2N1 | inactive | 
18 | Cc1cc(NC(=O)Cn2nc(C(F)(F)F)c3c2CCCC3)no1 | inactive | 
19 | O=C(NC1=CC(=O)c2ccccc2C1=O)c1ccccc1 | 12.6 µM (active) | 
20 | O=C(Nc1ccc(S(=O)(=O)N2CCc3ccccc3C2)cc1)c1ccccc1 | inactive | 
21 | O=C(O)c1cscn1 | inactive | 
22 | Cc1ccc(S(=O)(=O)N(c2cccc(C)c2)C2CCS(=O)(=O)C2)cc1 (centres undefined) | inactive | 
23 | CN(C)CC1Oc2ccccc2OC1(O)c1ccccc1 (centres undefined) | 10 µM (active) | 
24 | CCSc1ccccc1C(=O)Nc1ccc2c(c1)OCO2 | 28.2 µM (active) | 
25 | COc1cccc(CN2CCNC(=O)C2CC(=O)N(C)CCc2ccccn2)c1 (centres undefined) | inactive | 

Row | Structure (SMILES) | Potency | activity change, negative = less growth
26 | Cc1ccc(C)c(OCCC(=O)OCC(=O)N2CCN(c3ccccc3)CC2)c1 | inactive | 
27 | O=C(Nc1ccc(Br)cn1)c1ccc([N+](=O)[O-])o1 | 17.8 µM (active) | 
28 | COc1ccc(N2CCN(C3CC(=O)N(c4ccc5c(c4)OCCO5)C3=O)CC2)cc1 (centres undefined) | inactive | 
29 | O=[N+]([O-])c1ccc(C=Nc2ccc(Cl)cc2Cl)s1 | 3.16 µM (active) | 
30 | CCn1cc(C(=O)N[C@@H](C)C(=O)NCCO)c(=O)c2cc3c(cc21)OCO3 | inactive | 
31 | O=C(Nc1cccc2ccccc12)c1[nH]c(-c2ccccc2)c2c1C(=O)N(C1CC1)C2=O | inactive | 
32 | Cc1nn(CCCC(=O)NCc2ccccc2Cl)c(=O)c2nccn12 | inactive | 
33 | O=C(COc1coc(CN2CCN(c3ccccc3F)CC2)cc1=O)N1CCc2ccccc21 | inactive | 
34 | Cc1ccc2c(Cl)c(C(=O)Nc3nn[nH]n3)sc2c1 | inactive | 
35 | NC(=O)COC(=O)c1sc2cc(F)ccc2c1Cl | 25.1 µM (active) | 
36 | Oc1ccccc1CNc1ncc(Br)cc1Br | 35.5 µM (active) | 
37 | CCOC(=O)C(Cc1ccc(N)cc1)N1C(=O)c2ccccc2C1=O (centres undefined) | inactive | 
38 | COc1ccc(C(CNC(=O)c2cc(S(=O)(=O)Nc3cccc(C)c3)ccc2C)N2CCCC2)cc1 (centres undefined) | inactive | 
39 | O=C1C=CC(=O)N1c1ccc(N2CCCCC2)cc1 | 2.82 µM (active) | 
40 | CCCCOC(=O)c1ccc(N2C(=O)CC(N3CCN(C/C=C/c4ccccc4)CC3)C2=O)cc1 (centres undefined) | inactive | 
41 | CN1CCN(C(=O)c2ccccc2NC(=O)COc2ccccc2Cl)CC1 | inactive | 
42 | Cc1cccc(C(=O)NCc2nnc(SC(C)C(=O)Nc3nnc(C)s3)n2C)c1 (centres undefined) | inactive | 
43 | CC(=O)NC(CC(=O)Nc1cccc(S(=O)(=O)N2CCCC2)c1)c1ccccc1 (centres undefined) | inactive | 
44 | Cc1ccc(S(=O)(=O)N(CC(=O)Nc2cccnc2)c2ccc(Br)cc2)cc1 | inactive | 
45 | CCOC(=O)c1sc(C)c2c1NC(C)(c1cccc3ccccc13)NC2=O (centres undefined) | inactive | 
46 | CSc1c(SCc2ccccc2)cnn(Cc2ccccc2)c1=O | inactive | 
47 | Cc1nn(CC(=O)N2CCCCC2)c(=O)c2nn(-c3ccccc3)c(C)c12 | inactive | 
48 | NC(=O)Nc1ccccc1C(=O)NCCc1ccccc1 | inactive | 
49 | O=c1c2ccccc2ncn1CCc1ccncc1 | inactive | 
50 | COc1cccc(C(=O)N/N=C(\C)c2cccc(NC(=O)c3ccc(F)cc3)c2)c1OC | inactive | 

Row | Structure (SMILES) | Potency | activity change, negative = less growth
51 | C=CS(=O)c1sc(Cl)c(N2CCOCC2)c1[N+](=O)[O-] (centres undefined) | 12.6 µM (active) | 
52 | CC(=O)c1cccc(-n2nnnc2SCC(=O)NNC(=O)C2CCCCC2)c1 | inactive | 
53 | CCOC(=O)c1ccc(N2C(=O)CC(N3CCC(C(=O)OCC)CC3)C2=O)cc1 (centres undefined) | 12.6 µM (active) | 
54 | O=C(/C=C/c1ccc(Cl)cc1)Nc1ccc(Br)cn1 | inactive | 
55 | COc1ccc(C(=O)C(OP(=O)(OC)OC)c2ccccc2OC)cc1 (centres undefined) | inactive | 
56 | CCCCc1c(O)nc2n(c1=O)CCS2 | inactive | 
57 | O=C(C(=O)N1CCN(c2ccccc2)CC1)c1ccc2c(c1)OCO2 | inactive | 
58 | CC1(C(=O)Nc2ccc3c(c2)OCCO3)CSCC(=O)N1CCOc1ccccc1 (centres undefined) | inactive | 
59 | CC1CCCN(CCCNC(=O)CN2C(=O)COc3ccc(S(=O)(=O)N4CCOCC4)cc32)C1 (centres undefined) | inactive | 
60 | NC1=C([N+](=O)[O-])C(c2ccccc2)C2=C(CCCC2=O)O1 (centres undefined) | inactive | 
61 | Cc1nonc1C(=O)N/N=C/c1ccc(O)cc1 | 25.1 µM (active) | 
62 | CCOC(=O)N1CCN(S(=O)(=O)c2cc(Br)cc3c2N(C(=O)C2CC2)CC3)CC1 | inactive | 
63 | O=S1(=O)CCOC[C@H](CC2CCCCC2)N1Cc1ccc(F)cc1 | inactive | 
64 | Cc1cccc(NS(=O)(=O)c2ccc(-c3cnc(C4CC4)o3)cc2)c1 | inactive | 
65 | Cc1ccc2cc3cc(C(=O)N4CCCCCC4)oc3nc2c1 | inactive | 
66 | Cc1ccc(OCCCCc2c(C)n[nH]c2C)cc1 | inactive | 
67 | Cc1cccc(C(=O)Nc2ccccc2-c2nnn(CC(=O)Nc3ccc4c(c3)OCCO4)n2)c1 | inactive | 
68 | O=C1CSC(=S)N1/N=C/c1ccc(O)c([N+](=O)[O-])c1 | 28.2 µM (active) | 
69 | CC1c2nc3ccccc3n2C(CC(=O)NCCCN2CCOCC2)C(=O)N1Cc1ccccc1 (centres undefined) | inactive | 
70 | CCOC(=O)N(Cc1ccccc1)C1CC1 | inactive | 
71 | COc1cc(/C=N\NC(=O)c2nonc2N)c(OC)cc1Br | inactive | 
72 | O=C(NC(c1ccc(-c2ccccc2)cc1)c1cnccn1)C1CCN(CCOc2ccc(Cl)cc2Cl)CC1 (centres undefined) |  | -8.16% [at 18.4 µM]
73 | COc1ccc(N2C(=O)C(CC(=O)Nc3ccccc3)N(Cc3ccc(OC)c(OC)c3)C2=O)cc1 (centres undefined) | inactive | 
74 | CC1(C)C(c2cccs2)=[N+]([O-])C2(CCCCC2=O)N1O (centres undefined) | inactive | 
75 | Cc1cc(NC(=O)CSc2nccn2-c2ccc([N+](=O)[O-])cc2)no1 | inactive | 

Row | Structure (SMILES) | Potency | activity change, negative = less growth
76 | CC(NC(=O)COC(=O)c1ccc(Cl)cc1O)c1ccc(F)cc1 (centres undefined) | inactive | 
77 | C=CCOc1ccc(/C=C/C(=O)OCC(=O)NC2CCCCCC2)cc1 | inactive | 
78 | O=C(Nc1cccc2ccccc12)c1onc2c1CCCC2 | 14.1 µM (active) | 
79 | CC(C)Nc1ncnc2c1ncn2[C@H]1CN(Cc2ccncc2)C[C@@H](CO)O1 |  | 1.71% [at 18.4 µM]
80 | O=S(=O)(c1ccc2c(c1)OCCO2)N1CCc2ccccc21 | inactive | 
81 | Cc1noc(C)c1S(=O)(=O)N(C)C[C@H]1Oc2ccc(NC(=O)C3CC3)cc2C(=O)N([C@H](C)CO)C[C@@H]1C | inactive | 
82 | O=C(NC1CCCC1)C(c1c(F)cccc1Cl)N(C(=O)c1csnn1)C1CC1 (centres undefined) | inactive | 
83 | CN(C)S(=O)(=O)c1ccc2oc(SCC(=O)Nc3ccccc3F)nc2c1 | inactive | 
84 | Cc1ccc(C)c(-n2cc(CN3CCN(C(=O)c4ncn[nH]4)CC3)c(-c3ccccc3)n2)c1 | inactive | 
85 | O=C(Cn1nnc2ccccc2c1=O)Nc1cc(C(F)(F)F)ccc1N1CCOCC1 | inactive | 
86 | C[C@H](NC(=O)c1ccccc1Cl)C(=O)OCC(=O)N1CCN(c2ccccc2)CC1 | inactive | 
87 | COc1ccc(NC(=O)c2cccc(Cl)c2)c[n+]1[O-] | inactive | 
88 | O=C(O)c1ccc(NN=CC2=C(N3CCOCC3)/C(=C/c3ccccc3)CC2)cc1 | 35.5 µM (active) | 
89 | Cc1ccc(-c2nn(-c3ccc(F)cc3)cc2C(=O)NCC(c2cccs2)N2CCOCC2)cc1 (centres undefined) | inactive | 
90 | CCOC(=O)C1=C(CC)Nc2ccccc2N=C1N | inactive | 
91 | CCCCn1c(N)c(N(CCC(C)C)C(=O)COC(=O)c2ccc(CC)cc2)c(=O)[nH]c1=O | inactive | 
92 | COP1(=O)C[C@@H](O)[C@@H](O)[C@@H](COCc2ccccc2)O1 (some centres undefined) | inactive | 
93 | O=C(NCc1nnnn1-c1ccc(Cl)cc1)c1ccc([N+](=O)[O-])o1 | inactive | 
94 | COc1ccc(-c2ccc3c(c2)[C@@H]2C[C@H](N(C)S(=O)(=O)c4ccccc4)[C@H]([C@H](C)O)C(=O)N2CC3)cc1 | inactive | 
95 | CCSC1(SCC)N=C(N)C2(C#N)C(c3ccccc3)NC(C)=CC12C#N (centres undefined) | 4.47 µM (active) | 
96 | CN(C)CCOC(=O)C(c1ccccc1)C1(O)CCCC1 (centres undefined) | inactive | 
97 | O=C(O)c1ccc(N=NN2CCOCC2)cc1 | inactive | 
98 | O=C(CCn1nnnc1CN1CCOCC1)N1CCC(c2ccccc2Cl)C1 (centres undefined) | inactive | 
99 | CC(NC(=O)Nc1cccc([N+](=O)[O-])c1)c1ccc2c(c1)OCO2 (centres undefined) | inactive | 
